Reference: PubChem BioAssay (NCATS)
Results filed as inconclusive are left out. The source made the active and inactive calls. Calls follow the shape of the dose curve; as a rule, active = well fitted activation curve with a large enough effect in the main read-out, with a control signal flat (not every such curve was filed as active); inconclusive = small, poorly fitted or top-dose-only effect, or effect the other way, or a change in a side signal; inactive = flat fitted curve, though single readings scatter.

biological target: 3',5'-cyclic-AMP phosphodiesterase 4B (Homo sapiens) (UniProt Q07343); assay: qHTS Assay for Inhibitors of PDE-IV (AID 607); conditions: HEK293 ACTOne CNG channel cells, membrane potential fluorescence; series mostly up to 22.9 µM
Summary of the method: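 The readout is membrane depolarisation from a cAMP-sensing CNG channel, detected with a potential dye at ex 535/em 590. Cells were HEK293-derived (endogenous PDE-IV) at 1000 cells/well, titrated up to 22.9 uM final.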

3',5'-cyclic-AMP phosphodiesterase 4B (Homo sapiens), sequence (Q07343 whole entry, looked up): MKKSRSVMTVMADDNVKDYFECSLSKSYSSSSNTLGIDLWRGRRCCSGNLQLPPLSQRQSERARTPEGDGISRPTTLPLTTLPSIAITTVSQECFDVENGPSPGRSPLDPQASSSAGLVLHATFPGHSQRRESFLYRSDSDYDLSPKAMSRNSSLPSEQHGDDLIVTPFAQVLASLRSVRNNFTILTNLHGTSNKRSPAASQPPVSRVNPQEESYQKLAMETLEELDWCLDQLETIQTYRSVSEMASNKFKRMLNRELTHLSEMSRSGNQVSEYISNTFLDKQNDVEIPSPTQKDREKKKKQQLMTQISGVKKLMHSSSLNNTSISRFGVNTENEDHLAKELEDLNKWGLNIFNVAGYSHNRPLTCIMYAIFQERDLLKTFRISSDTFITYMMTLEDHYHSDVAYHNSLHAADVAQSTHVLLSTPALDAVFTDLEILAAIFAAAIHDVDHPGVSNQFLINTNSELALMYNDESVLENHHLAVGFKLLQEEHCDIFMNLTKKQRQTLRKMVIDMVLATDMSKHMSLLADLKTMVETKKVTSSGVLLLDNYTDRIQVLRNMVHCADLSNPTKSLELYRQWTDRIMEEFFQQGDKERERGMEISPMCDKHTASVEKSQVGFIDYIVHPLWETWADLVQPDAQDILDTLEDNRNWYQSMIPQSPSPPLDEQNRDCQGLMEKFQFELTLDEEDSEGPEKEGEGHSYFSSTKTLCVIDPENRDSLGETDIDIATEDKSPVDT

outcome, inactive:
COC(=O)[C@@H]1C[C@H]1[C@@H](N)c1ccccc1
COC(=O)[C@@]1(Cc2ccc(F)cc2)[C@H]2c3cc(C(=O)N(C)C)n(Cc4ccccc4)c3C[C@H]2CN1C(=O)c1ccccc1
CCCC/C=C/C(NC(=O)CCc1ccccc1)c1ccccc1 (stereo unspecified)
COC(=O)[C@@]1(Cc2ccc(OC)cc2)[C@H]2c3cc(C(=O)N(C)C)n(Cc4cc(C)n(C)n4)c3C[C@H]2CN1C(=O)c1ccccc1
COC(=O)[C@@]1(Cc2ccc(OC)cc2)[C@H]2c3cc(C(=O)N4CCCC4)n(CCCNc4ncc(C(F)(F)F)cc4Cl)c3C[C@H]2CN1C(=O)c1ccccc1
COC(=O)[C@@]1(Cc2ccc(OC)cc2)[C@H]2c3cc(C(=O)N(C)C)n(CCc4ccc(O)c(OC)c4)c3C[C@H]2CN1C(=O)c1ccccc1
COC(=O)[C@H]1[C@@H]2C[C@H]3c4[nH]c5ccccc5c4CCN3C[C@@H]2CC[C@@H]1O
CCC/C=C(\CCC)C(NC(=O)CCc1ccccc1)c1ccc(C(F)(F)F)cc1 (stereo unspecified)
C[C@@H](C(=O)NCC1CC1)[C@H]1C[C@]1(C)[C@H](NC(=O)OCc1ccccc1)c1ccccc1
COC(=O)[C@@]1(Cc2ccc(OC)cc2)[C@H]2c3cc(C(=O)N(C)C)n(Cc4ccc(C)c(F)c4F)c3C[C@H]2CN1C(=O)c1ccccc1
COC(=O)[C@@]1(Cc2ccc(OC)cc2)[C@H]2c3cc(C(=O)N(C)C)n(Cc4ccccc4)c3C[C@H]2CN1C(=O)c1ccccc1
